Drawing on PubChem BioAssay AID1259415 (National Center for Advancing Translational Sciences (NCATS), 2018), this text covers activity change, negative = inhibition for 44 compounds.

Out of some 410,000 compounds screened, about 18,000 (4.4%) were called active. About 7% were inconclusive and are not listed. The entries come from a sample that favours actives as a whole. Values without a mark were called inactive. No stated cut-off is given here; in the data, active means activity change below about -60%; inconclusive means no clear call, values can overlap the other calls; inactive means above about -39%.
On the % scale 0 is the no-effect control and ±100 the full control effect.

The experiment can be described thus: qHTS Assay for inhibitors of the human cytomegalovirus (HCMV). Particulars: HFF cells, HCMV-luciferase reporter, 72 h; at 57.5 µM; hits give low values. A digest of the protocol:
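Two compound doses tested in HFFs infected with HCMV-luciferase, MOI 1 PFU/cell, 72 h at 37C. Lysate luminescence read with OneGlo; data normalized against buffer-only and 10uM Salinomycin inhibitor controls.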
A general note: In qHTS, concentration-response curves come from the screen itself.
As to `Cc1ccc(N(CC(=O)NCC2CCCO2)C(=O)CNS(=O)(=O)c2ccc(Cl)cc2)cc1` (centres undefined), the activity change, negative = inhibition was 43.5%.

Regarding `O=c1c2ccccc2nc2n1C(CSCc1ccccc1)CS2` (centres undefined), the activity change, negative = inhibition was -74.9% (active).

In the case of `Cc1ccccc1C(=O)N(Cc1ccc(N(C)C)cc1)CC1CCCO1` (centres undefined), the activity change, negative = inhibition is -18.1%. The figure for `CN(C)C(CNC(=O)c1cccc(S(=O)(=O)Nc2ccc(Br)cc2)c1)c1ccco1` (centres undefined) is -19.6%. The figure for `COc1cccc2c1C(=O)c1c(O)c3c(c(O)c1C2=O)CC(O)(C(C)=NNC(=O)c1ccc(Cl)c(Cl)c1)CC3OC1CC(N)C(O)C(C)O1` (centres undefined) is -99% (active).

Consider `O=C(Cn1cc(SCc2ccccc2)c2ccccc21)N1CCCCC1`, for which the activity change, negative = inhibition is -27.6%. For the compound `CC(=O)c1ccc(NS(=O)(=O)c2ccc(-c3cc(C)no3)s2)cc1`, the activity change, negative = inhibition was 0%.

Regarding `Cc1ccccc1-c1nc2scc(CCNC(=O)C(=O)Nc3ccc(F)cc3F)n2n1`, the activity change, negative = inhibition is 2.08%.

As to `Cn1nccc1C(=O)NC1CCCc2c1cnn2-c1ccc(F)cc1F` (centres undefined), the activity change, negative = inhibition is -81.5% (active). Regarding `N#CC(C#N)=CN=c1ccn(Cc2ccc(Cl)cc2Cl)cc1`, the activity change, negative = inhibition is -94.3% (active). Consider `COc1ccc(NC(=O)COC(=O)CNC(=O)C2CCCCC2)cc1`, for which the activity change, negative = inhibition was 16%.

`Cc1cc(-c2ccccc2)n2nc(-c3ccccc3)cc2n1`: the activity change, negative = inhibition is -2.35%. The same measure for `COCCCn1c(C(=O)NC2CCCCC2)cc2c(=O)n3cccc(C)c3nc21`: 1.95%; for `CC(=O)N1CCc2c(sc(NC(=O)CCS(=O)(=O)c3ccccc3)c2C#N)C1`: -99.8% (active); for `CCc1ccc2oc(-c3ccc(C)c(NC(=O)/C=C/c4ccco4)c3)nc2c1`: 34.4%.

Consider `COc1ccc(CCNC(=O)COC(=O)Cc2ccccc2F)cc1`, for which the activity change, negative = inhibition is 3.43%. The same measure for `COc1ccccc1CNS(=O)(=O)c1cc(Br)cc2c1N(C(C)=O)C(C)C2` (centres undefined): -27.7%.

For the compound `Cc1ccccc1N1CCN(C(=O)c2cccnc2)CC1`, the activity change, negative = inhibition was -6.56%. The figure for `CC(=O)c1cccc(OCC(=O)OCC(=O)Nc2cc(S(=O)(=O)N3CCCCC3)ccc2C)c1` is 9.96%. Regarding `O=C(c1cnn(-c2ccc(F)cc2)c1-n1cccc1)N1CCN(c2ccc(F)cc2)CC1`, the activity change, negative = inhibition is -8.43%.

In the case of `CC1CCN(C(=O)COC(=O)c2cc(=O)[nH]c3ccccc23)CC1`, the activity change, negative = inhibition was 10.6%. For the compound `CC[n+]1cc(C)ccc1/C=C/c1ccc(N(C)C)cc1`, the activity change, negative = inhibition is -99.4% (active).

`Cc1nn(C(C)C(=O)N2CCOCC2)c(=O)c2nn(-c3ccccc3)c(C)c12` (centres undefined): the activity change, negative = inhibition was -17.5%. The same measure for `COc1ccc(NC(=O)CN(C)C(=O)c2n[nH]c3ccccc23)cc1`: 5.1%. Consider `CCCCCCCCCCCCC(NC(C)=O)(C(=O)OCC)C(=O)OCC`, for which the activity change, negative = inhibition was 12.4%.

Regarding `Cc1cc2c(cc1C)[n+](C)cn2CC(O)COCC1CC=CCC1` (centres undefined), the activity change, negative = inhibition was -71.1% (active). The figure for `CCc1nc2ccc(C(=O)N3CCN(c4cc(Cl)ccc4C)CC3)cc2nc1CC` is 33.5%; for `COc1ccc(CCNC(=O)c2nnc(CS(=O)(=O)c3ccccc3)o2)cc1OC` it is -33.4%; for `Cc1cccc(OCCCC(=O)Nc2ccc(S(=O)(=O)N3CCCC3)cc2)c1` it is 10.4%. Take `CCOC(=O)c1c(S(=O)(=O)N2CCCC(C(=O)NCc3cccc(C)c3)C2)c(C)n(C)c1C` (centres undefined): the activity change, negative = inhibition is -0.309%. For the compound `NC(=O)C1CCN(C(=O)COc2cccc3cccnc23)CC1`, the activity change, negative = inhibition is -88.1% (active).

Consider `O=[N+]([O-])c1ccccc1-c1cc(-c2ccccc2[N+](=O)[O-])on1`, for which the activity change, negative = inhibition is 24.9%. The same measure for `CCCCc1nn2c(=O)cc(COC(=O)c3ccccc3NC(=O)C(C)(C)C)nc2s1`: -7.43%; for `CCCOc1ccc(Cl)cc1Nc1nc(NCCO)nc(N2CCCC2)n1`: 14.9%. The same measure for `COc1ccc(-c2onc(C)c2C)cc1S(=O)(=O)NCc1cccs1`: 86.9%.

Take `CCOc1ccc(NC(=O)CCc2c(C)nn(-c3ccc(N4CCCC4)nn3)c2C)cc1`: the activity change, negative = inhibition is -23.2%. The same measure for `Cc1nn(Cc2ccc(F)cc2)c(C)c1NC(=O)c1cc(CC(C)C)on1`: -39%.

As to `CC1COc2ccccc2N1S(=O)(=O)c1ccccc1` (centres undefined), the activity change, negative = inhibition is -16.1%. The figure for `COc1ccc(-n2c(=O)c3c(c4cc(OC)ccc4n3C)n(Cc3cccc(C)c3)c2=O)cc1` is -5.82%. The same measure for `CC(C)[C@@H](NC(=O)OC(C)(C)C)C(=O)NCC1CCC(C(=O)N[C@@H](Cc2ccccc2)C(=O)O)CC1` (some centres undefined): -17.7%.

As for `CC(=O)c1ccc(NC(=O)CCNS(=O)(=O)c2cc(Br)cnc2N)cc1`, the activity change, negative = inhibition is 31.8%. The figure for `CCOc1ccc2c(c1)C(c1ccc(C)cc1)=NNC(c1ccc(C)cc1)=N2` is 9.03%; for `Cc1ccc(O)c(NC(=S)NC(=O)COc2ccc(Br)cc2)c1` it is -97.8% (active); for `C[C@@H]1Cn2cnc(C(=O)Nc3ccc(CNC(=O)OC(C)(C)C)cc3)c2C(=O)N1` it is -101% (active).
